The structures appear in SMILES notation. ± gives the uncertainty stated by the source.

The test relates to HEK293T-Rex XBP1-RLuc. As to the kind of experiment: XBP1-RLuc splicing reporter activation, triplicate, relative to 500 nM thapsigargin (% of thapsigargin); higher = stronger IRE1/XBP1s reporter activation. As to conditions: 6.8 µM; 18 h; screen: confirmation. The procedure: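 HEK293T-Rex cells stably expressing the ERSE-firefly luciferase (BiP promoter, ATF6-preferring) or XBP1-splicing Renilla luciferase (IRE1/XBP1s) reporter, 1536-well plates, compound at 6.8 µM for 18 hr at 37 °C; luminescence read […] and expressed as % activation = 100*(compound - median DMSO)/(median 500 nM thapsigargin - median DMSO). Primary screen was single-pass; confirmation screen in triplicate (mean ± SD).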
Consider `N#C/C(=C(/O)c1cc(-c2ccccc2)nc2ccccc12)c1nc2ccccc2[nH]1`, for which the “XBP1-RLuc splicing reporter activation” value amounted to 9.52 ± 1.4.

For `COc1ccc(-c2cc(C(=O)Nc3cc(C)ccc3O)on2)cc1OC`, the “XBP1-RLuc splicing reporter activation” value came to 10.9 ± 1.2.

`O=C(N/N=C/c1cccc(O)c1O)c1ccccc1I`: the “XBP1-RLuc splicing reporter activation” value was 11.2 ± 0.69.

As to `Nc1ccc2nc(-c3cc(Cl)c(N)c(Cl)c3)[nH]c2c1`, the “XBP1-RLuc splicing reporter activation” value is 13.2 ± 1.2.

Consider `COc1ccc(CCNC(=O)c2cccc(-c3ccc(N4CCOCC4)nc3)c2)cc1`, for which the “XBP1-RLuc splicing reporter activation” value is 1.79 ± 0.38.

In the case of `N#Cc1c(NC(=O)/C=C/c2ccco2)sc2c1CCCC2`, the “XBP1-RLuc splicing reporter activation” value worked out at 11.3 ± 1.3.

Regarding `C=CCn1c(N2CCC(C(=O)NCCc3ccc(O)c(O)c3)CC2)nc2ccccc21`, the “XBP1-RLuc splicing reporter activation” value is 33.9 ± 2.

In the case of `O=C(CCCCCCC(=O)Nc1ccccc1)NO`, the “XBP1-RLuc splicing reporter activation” value was -3.63 ± 0.95.

`O=C(CCc1ccccc1)Nc1ccc(Cl)cn1`: the “XBP1-RLuc splicing reporter activation” value is 0.292 ± 0.79.

For `N#Cc1c(NC(=O)c2cnccn2)sc2c1CCCC2`, the “XBP1-RLuc splicing reporter activation” value amounted to 2.98 ± 3.5.

For the molecule `N/C(=N\N=C\c1ccc(O)c(O)c1)c1nonc1N`, the “XBP1-RLuc splicing reporter activation” value is 19.5 ± 0.38.

For the molecule `O=[N+]([O-])c1ccc(/C=C/c2ccc(O)cc2)cc1`, the “XBP1-RLuc splicing reporter activation” value turned out to be 19.2 ± 1.3.

Turning to `COc1cccc(C(=O)Nc2sc3c(c2C#N)CC(C)CC3)c1` (centres undefined), the “XBP1-RLuc splicing reporter activation” value was 3.54 ± 0.93.

On to `COc1ccccc1-c1nnc(Nc2nc3c(OC)cccc3s2)o1`, for which the “XBP1-RLuc splicing reporter activation” value worked out at 10.2 ± 1.

Turning to `COc1ccc(Nc2nccn3c(-c4ccsc4)cnc23)cn1`, the “XBP1-RLuc splicing reporter activation” value came to 3.91 ± 0.5.

On to `CCCCNC(=O)c1cc(-c2ccc(F)cc2)on1`, for which the “XBP1-RLuc splicing reporter activation” value worked out at 7.08 ± 0.26.

As to `O=C1/C(=C/c2ccc(O)c(O)c2)Oc2cc(O)ccc21`, the “XBP1-RLuc splicing reporter activation” value was 12.6 ± 0.23.

As to `O=[N+]([O-])c1ccc(N/N=C/c2ccccc2O)cc1`, the “XBP1-RLuc splicing reporter activation” value amounted to 2.37 ± 0.96.

For `O=C1N/C(=C\c2ccc(O)cc2)C(O)=C1C=NCc1ccccc1`, the “XBP1-RLuc splicing reporter activation” value stood at 49.1 ± 2.3.
